HT1080NT lethal = kills 2HG-producing HT-1080-NT fibrosarcoma cells; 360,000 compounds, 1.6% hits; HT-1080-NT fibrosarcoma viability, CellTiter-Glo ATP luminescence, 48 h; Potency, µM (top dose mostly 46.1 µM), inactives show at the top dose activity, negative = less viability, hits mostly cytotoxic;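 note: NT is the 2HG producing partner of a matched IDH1 knockdown line; 0% = DMSO-treated cells and -100% = media-only wells without cells; nearly all actives have a fitted effect of over 55% in size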
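Viability of the 2HG-overproducing fibrosarcoma line after 48 hours of compound exposure at 37 degrees C was determined by luminescence with CellTiter-Glo, and concentration-effect curves were then fitted and categorized.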
TDP1 cell noCPT = qHTS for Inhibitors of human tyrosyl-DNA phosphodiesterase 1 (TDP1): qHTS in cells in absence of CPT; 420,000 compounds, 15% hits; Potency, µM (series often up to 46.2 µM), without a hit: top-dose activity change, negative = growth inhibition, usual class: inhibitors; DT40 Tdp1-/- hTDP1 cells, no CPT, ATP luminescence, 48 h; note: % is set by controls: 0 for no effect and ±100 for the full control effect; nearly all actives have a fitted effect of over 55% in size
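Growth of hTDP1-complemented DT40 Tdp1-knockout cells is measured by ATP luminescence after at least 48 hr compound exposure at 37 °C, with DMSO substituting for the 20 nM CPT used in the parallel screen.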
HT1080 IDH1KD tx = toxicity to HT-1080 IDH1 knockdown cells (counter line). HT-1080 IDH1 knockdown viability, ATP luminescence, 48 h. 360,000 compounds, 2% hits. Potency, µM (series often up to 46.1 µM), inactives show at the top dose activity, negative = toxicity, usual class: cytotoxic;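 note: 0% = DMSO wells and -100% = cell-free medium wells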
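HT-1080-IDH1KD cells (IDH1 knocked down), 750/well in RPMI with 5% FBS, treated with compound 48 h at 37 degrees C. Viability by CellTiter-Glo luminescence, normalised to DMSO and no-cell wells; concentration-response curves classed.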
TGFb inhibitor = inhibitors of TGF-b signaling. HepG2 CAGA-GFP TGF-b/SMAD3 reporter, GFP fluorescence, 18 h; TGF-beta stimulated, 500 pg/mL final. Potency, µM (highest dose often 46.1 µM), for the others: at the top dose activity, negative = inhibition, hits mostly inhibitors. 410,000 compounds, 1.2% hits. AID 588855; note: % is set by controls: 0 for no effect and ±100 for the full control effect; nearly all actives have a fitted effect of over 65% in size
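HEPG2 CAGA-GFP cells (1000/well, DMEM with 1% FBS) were pre-incubated 2 h at 37 degrees C, given compound by pin tool, then stimulated with TGF-beta at 500 pg/mL final for 18 h before per-cell GFP fluorescence imaging.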
HepG2 viability = counter-screen for TGF-b inhibitors: cytotoxicity in HepG2 cells. AID 588856. HepG2 CAGA-GFP viability, ATP luminescence, 18 h. Potency, µM (doses to about 46.1 µM), without a hit: at the top dose activity change, negative = cytotoxicity, usual class: cytotoxic. 410,000 compounds, 0.76% hits
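CellTiter-Glo luminescence gave cytotoxicity after 18 hours at 37 degrees C. The cells were HepG2 CAGA-GFP in 1% FBS DMEM, stimulated with 500 pg/mL TGF-beta after compound addition. %Activity was normalised to no-cell wells (complete cell-killing) and DMSO (no toxicity), and curves were fitted and classified.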
TDP1 cell CPT = growth inhibition of DT40 Tdp1-/-;hTDP1 cells with camptothecin (screen for TDP1 inhibitors) | chicken DT40 Tdp1-/-;hTDP1 cells + 20 nM CPT, ATP luminescence, 48 h | Potency, µM (titrated, usually from 46.2 µM), inactives show at the highest dose activity change, negative = growth inhibition, most hits filed as inhibitors | 420,000 compounds, 12% hits; note: % is set by controls: 0 for no effect and ±100 for the full control effect; nearly all actives have a fitted effect of over 55% in size
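Chicken DT40 Tdp1-/- cells complemented with human TDP1, 400 cells/well, exposed to compounds plus 20 nM camptothecin for at least 48 h at 37 C; viability read as ATP content by CellTiter-Glo luminescence.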
An asterisk follows results filed as active; ? = inconclusive; nt = no result given; ! = a repeat was not active; [ ] = dose if it differs, or a comment. Compounds with a hit are over-represented: about 17% of the library has one in this group of screens. Calls come from the whole dose curve; as a rule, active = well fitted curve in the direction sought with a large enough effect; inconclusive = small, poorly fitted or top-dose-only effect, or another doubt; inactive = no such curve, though single readings can be large; an effect the other way counts as inactive or inconclusive. Potency is the fitted concentration of half-maximal effect.

SMILES	HT1080NT lethal	TDP1 cell noCPT	HT1080 IDH1KD tx	TGFb inhibitor	HepG2 viability	TDP1 cell CPT
CCC(C)c1ccc2oc(-c3ccc(NC(=O)Cn4cnc5c(=O)n(C)c(=O)n(C)c54)cc3)nc2c1 (stereo unspecified)	10%	15µM*	0%	11%	2%	21µM*
C[C@H]1CN([C@@H](C)CO)C(=O)CCCn2nncc2CO[C@H]1CN(C)C(=O)Cc1ccccc1	1%	0%	-2%	-14%	-13%	4%
Cc1ccc(-c2nnc(NC(=O)c3ccco3)o2)c(C)c1	?	?	-21%	-3%	-7%	-41%
COc1ccc(CCNC(=O)CNC(=O)Cn2ccc3ccccc3c2=O)cc1OC	-8%	0%	1%	-11%	19%	13%
CC1C(=O)Nc2ccc(S(=O)(=O)N3CCN(c4cccc(Cl)c4)CC3)cc2NC1=O (stereo unspecified)	-21%	?	-2%	?	-42%	18µM*
CC1=C(C(=O)N(C)C)CC(CC(=O)NCCCCc2ccccc2)C(=O)N1Cc1ccc(C(C)(C)C)cc1 (stereo unspecified)	-22%	13µM*	-26%	?	-22%	16µM*
N#CC1=C(N)C2=CCCC[C@H]2[C@H](c2cccc(F)c2)C1(C#N)C#N	?	?	16µM*	?	1%	?
CC1=Nc2cc(C(=O)O)ccc2Sc2ccc(Br)cc21	-5%	-18%	1%	-7%	-16%	-3%
Cc1nnc(Sc2cc(NCCO)c([N+](=O)[O-])c3nonc23)s1	?	2.3µM*	?	?	-49%	3.3µM*
COc1ccc(OC)c(C(O)c2ncc(-c3ccccc3OC)[nH]2)c1 (stereo unspecified)	5%	?	3%	-10%	6%	?
COc1ccc(NCc2nc3ccccc3n2CCOc2ccccc2)cc1	-6%	?	0%	-18%	-6%	?
CCc1noc(C)c1C(=O)OC(C)C(=O)Nc1cc([N+](=O)[O-])ccc1OC (stereo unspecified)	-12%	?	-4%	-11%	-3%	-30%
CC(=O)Nc1ccc(NC(=O)C(C)Sc2nc3ccccc3c(=O)n2CC2CCCO2)cc1 (stereo unspecified)	-2%	?	-4%	-17%	-5%	?
COCCNc1ncnc2ccc(-c3ccccc3C)cc12	nt	21µM*	nt	nt	nt	10µM*
CNc1nc(-c2c[nH]c3ccccc23)cs1	?	?	?	2%	-28%	?
O=C(NC(Cc1ccccc1)C(=O)O)/C(=C/c1ccc(Cl)cc1)NC(=O)c1ccco1 (stereo unspecified)	9%	0%	0%	24%	-6%	-6%
CCC(=O)c1ccc(N2CCN(C(=O)c3ccc(F)cc3)CC2)c(F)c1	-20%	10µM*	-7%	-26%	-2%	21µM*
O=C(NCC(c1cccnc1)N1CCc2ccccc2C1)C(=O)Nc1cccc(Cl)c1 (stereo unspecified)	nt	18µM*	nt	0%	-1%	21µM*
COc1ccc([C@@H]2CC=C(C(=O)O)[C@H](c3ccc(F)cc3)N2S(=O)(=O)c2ccc(Cl)cc2)cc1	5%	-17%	-7%	-21%	-6%	-20%
COc1ccccc1NC(=O)c1cc2ccc(O)cc2o/c1=N\O	?	?	?	-13%	-44%	?
O=S(=O)(c1ccc(Cl)cc1)c1nc(-c2ccccc2F)oc1NCc1ccccc1	nt	18µM*	nt	-19%	-7%	?
Cc1ccc(S(=O)(=O)NCCn2nc(C)nc2C)cc1	7%	2%	0%	22%	5%	16%
COc1cccc(C2C(C(=O)c3cccs3)=C(O)C(=O)N2c2cc(C)on2)c1 (stereo unspecified)	25%	-9%	13%	-12%	-4%	-21%
CC(=O)c1cccc(NC(=O)COC(=O)COc2ccccc2C)c1	6%	-14%	4%	-2%	0%	10%
COc1ccc(CCn2c3c(c(=O)[nH]c2=O)C(NC(=O)c2ccccc2OC)(C(F)(F)F)C(=O)N3)cc1OC (stereo unspecified)	nt	-6%	nt	19%	-2%	-15%
SMILES	HT1080NT lethal	TDP1 cell noCPT	HT1080 IDH1KD tx	TGFb inhibitor	HepG2 viability	TDP1 cell CPT
CCOc1ccc(N(CC)S(=O)(=O)N2CCCC(C(=O)NCc3ccccc3OCC)C2)cc1 (stereo unspecified)	nt	16µM*	nt	?	-11%	?
Cc1ccc(NC(=O)NCCOCCn2c(=O)oc3ccccc32)cc1C	nt	4.1µM*	nt	?	-29%	5.8µM*
COc1cccc(N2CCN(C(=O)C3CCN(C(=O)Nc4ccccc4)CC3)CC2)c1	7%	-3%	-5%	6%	0%	-11%
COc1ccc(NC(=O)c2nc[nH]c2C(=O)N(C)Cc2ccccc2)cc1	9%	?	11%	-7%	-10%	23µM*
CC(=O)Nc1ccc(S(=O)(=O)N(C)CC(=O)Nc2ccccc2N2CCCC2)cc1	15%	?	20%	-4%	-6%	?
COc1cccc(-c2nccc(NCCc3c[nH]c4ccc(OC)cc34)n2)c1	nt	?	nt	nt	nt	13µM*
CCOC(=O)N1CCc2c(sc3c2c(=O)n(-c2ccc(F)cc2)c(=O)n3CC(=O)c2ccccc2)C1	nt	?	nt	-13%	4%	?
CCC1(C)CC2(CCCN(CCC(O)(c3ccccc3)c3ccccc3)C2)CCO1 (stereo unspecified)	-27%	15µM*	?	-8%	-14%	?
O=C(c1cccc([N+](=O)[O-])c1)N1CCN(c2cccc(Cl)c2)CC1	?	18µM*	?	-25%	2%	18µM*
CCOC(=O)C1=C(N)n2c(s/c(=C\c3ccco3)c2=O)=C(C(=O)OCC)C1c1ccco1 (stereo unspecified)	16µM*	5µM*	7.9µM*	9%	4%	5.6µM*
